High-throughput results deposited in PubChem by National Center for Advancing Translational Sciences (NCATS).
An excerpt weighted towards active compounds, which were near 2.4% of everything screened.
Pol iota inh: DNA polymerase iota (human) inhibition; Pol iota fluorescent replication assay, 10 min; AID 588590; Potency, µM (highest dose often 115 µM), hits mostly inhibitors; 390,000 tested, 1% active; Q9UNA4
Target sequence (Q9UNA4 whole entry, looked up): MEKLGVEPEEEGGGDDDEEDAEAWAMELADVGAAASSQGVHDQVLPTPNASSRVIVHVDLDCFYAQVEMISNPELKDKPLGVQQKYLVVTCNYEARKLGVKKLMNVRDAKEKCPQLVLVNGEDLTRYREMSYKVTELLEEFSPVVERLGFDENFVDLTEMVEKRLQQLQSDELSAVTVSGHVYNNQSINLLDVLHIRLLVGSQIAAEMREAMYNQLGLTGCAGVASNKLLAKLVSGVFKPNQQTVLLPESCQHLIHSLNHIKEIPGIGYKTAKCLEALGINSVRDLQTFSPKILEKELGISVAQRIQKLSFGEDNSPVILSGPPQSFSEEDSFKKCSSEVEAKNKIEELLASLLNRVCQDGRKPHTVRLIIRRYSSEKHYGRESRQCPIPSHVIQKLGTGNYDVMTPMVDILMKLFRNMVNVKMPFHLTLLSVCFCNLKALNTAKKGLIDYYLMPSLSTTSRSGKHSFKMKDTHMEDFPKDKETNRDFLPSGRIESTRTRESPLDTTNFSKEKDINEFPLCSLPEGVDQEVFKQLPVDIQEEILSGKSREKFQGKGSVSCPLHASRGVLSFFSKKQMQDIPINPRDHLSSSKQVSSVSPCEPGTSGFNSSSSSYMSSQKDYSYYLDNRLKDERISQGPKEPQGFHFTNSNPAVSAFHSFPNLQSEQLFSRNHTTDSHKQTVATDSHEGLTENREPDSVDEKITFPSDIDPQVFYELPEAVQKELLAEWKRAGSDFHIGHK
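Fluorescent replication assay read twice, at 0 min and 10 min after adding 50 nM (final) substrate. Enzyme (10 nM) and compounds were first incubated 15 min at room temperature; enzyme-free buffer wells were negative controls.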
FEN1 inhibitor: inhibitors of human flap endonuclease 1 | Recombinant FEN1 flap cleavage, fluorescence, 15 min | 390,000 tested, 0.35% active | AID 588795 | Potency, µM (doses to about 114 µM), most hits filed as inhibitors | P39748; also: nearly all actives have a fitted effect of over 65% in size
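Nuclease activity of 10 nM FEN1 was measured after 15 min of room-temperature exposure to titrated compounds, by adding 50 nM flap substrate and reading plates at 0 and 15 min.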
POLB inh: inhibitors of human DNA polymerase beta. P06746. Pol beta primer extension/strand displacement, fluorescence kinetic. Potency, µM (doses to about 114 µM), actives largely listed as inhibitors. 340,000 tested, 1.3% active
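10 nM enzyme + cpd, 15 min RT; start with substrate 50 nM final; read 0 min and after 10 min RT. Corrected, normalized data; 4-parameter Hill curve fit.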
Pol kappa inh: DNA polymerase kappa (human) inhibition. AID 588579. purified Pol kappa, fluorescent DNA synthesis assay, 10 min. Potency, µM (titrated, usually from 107 µM), usual class: inhibitors. 400,000 tested, 0.53% active
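Here, compound and 10 nM enzyme are combined for 15 min at room temperature; adding 50 nM substrate (final) starts DNA synthesis, tracked by fluorescence at 0 and 10 min against buffer-only wells.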
POLH inh: blocks human DNA polymerase eta activity | Potency, µM (top dose mostly 114 µM), hits mostly inhibitors | 390,000 tested, 1.2% active | recombinant Pol eta, fluorescent DNA replication assay | AID 588591 | Q9Y253
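Fluorescent replication assay: 50 nM final substrate added after a 15 min room-temperature compound preincubation with 10 nM enzyme. Signal taken at 0 min and again at 10 min.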
TDP1 inh: inhibitors of human tyrosyl-DNA phosphodiesterase TDP1; recombinant TDP1, AlphaScreen DNA substrate cleavage; Potency, µM (series often up to 130 µM), most hits filed as inhibitors; 350,000 tested, 0.28% active; AID 485290; also: nearly all actives have a fitted effect of over 40% in size
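E. coli-derived human Tdp1, 1 nM final. Cpd preinc 15 min RT; substrate 15 nM final, 5 min RT; AS bead mix 10 ug/ml final, 10 min RT. Signal loss = tyrosine-FITC cleavage. No-enzyme wells = max signal.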
Numbers stand for hits; . = inactive; ? = inconclusive; / = no result shown; [ ] = remark or other dose. Calls follow the shape of the dose curve; as a rule, active = well fitted curve in the direction sought with a large enough effect; inconclusive = small, poorly fitted or top-dose-only effect, or another doubt; inactive = no such curve, though single readings can be large; an effect the other way counts as inactive or inconclusive.

SMILES	Pol iota inh	FEN1 inhibitor	POLB inh	Pol kappa inh	POLH inh	TDP1 inh
COc1cccc(N2C(=O)c3ccccc3C2=O)c1	/	/	/	/	/	.
CCOc1ccc(NC(=O)c2oc3ccccc3c2NC(=O)C(C)(C)C)cc1	.	.	.	.	.	.
CC(=O)Nc1ccc(NS(=O)(=O)c2ccc(-c3cnc(C4CC4)o3)cc2)cc1	.	.	.	.	.	.
N[C@H](CSC(c1ccccc1)(c1ccccc1)c1ccccc1)C(=O)O	/	/	/	.	/	.
O=C(COC(=O)/C=C/c1ccc(Br)o1)NC1CCCCC1	22µM	.	/	79µM	?	/
O=c1c(O[C@H]2O[C@@H](CO)[C@H](O)[C@@H](O)[C@@H]2O)c(-c2ccc(O)cc2)oc2cc(O)cc(O)c12	.	.	/	.	?	.
CCCCCCc1c(C)c2ccc(OCC(=O)N3CCC[C@H]3C(=O)O)c(C)c2oc1=O	89µM	.	.	.	79µM	/
Cc1cccc(C)c1NC(=O)CN1C(=O)S/C(=C\c2cccn2C)C1=O	.	.	.	.	.	.
Cc1cc(C)c(S(=O)(=O)NCC(c2cccs2)S(=O)(=O)c2ccccc2)c(C)c1 (stereo unspecified)	.	.	.	.	.	.
CCOc1ccc(N2CC(NC(=O)c3ccco3)CC2=O)cc1 (stereo unspecified)	.	.	.	.	.	.
O=S(=O)(O)c1cccc2c(N=Nc3ccc(O)c4ncccc34)cccc12	?	?	?	.	3.16µM	/
Cc1csc(N2CCN(c3cc4nc(-c5ccncc5)[nH]c4cc3Cl)CC2)n1	?	.	35µM	.	.	/
CC(=O)Oc1ccc(-c2nc(-c3ccccc3)no2)cc1	.	.	/	.	/	/
COc1ccc(Cc2nnc(Nc3ccccc3)s2)cc1Br	?	?	56µM	.	?	/
O=C(O)C1(C(=O)O)CCC1	.	.	/	.	.	/
O=C(N/N=C/c1ccoc1)c1ccc(Br)cc1	?	.	39.8µM	.	.	.
O=C(N/N=C/c1ccoc1)c1ccccc1O	?	.	22.4µM	?	44.7µM	.
O=C1/C(=C/c2ccncc2)CCc2ccccc21	.	.	.	.	79µM	.
O=C(CCC1CCN(C(=O)C2CC=CCC2)CC1)Nc1ccccc1 (stereo unspecified)	/	/	/	/	.	/
COc1ccc(S(=O)(=O)N(CC(=O)NCCSc2ccccc2)c2ccc(C)cc2)cc1	.	.	.	.	.	/
Cc1c(P(=S)(c2ccccc2)c2ccccc2)c2ccccc2n1C(=O)NCc1ccccc1	/	/	/	/	/	.
O=C(N/N=C/c1ccccn1)c1cc(-c2ccc3ccccc3c2)n[nH]1	?	45µM	20µM	.	?	/
CC[C@]12C(=O)N(C)C[C@H]([C@@H]3C(=O)N(C)C(=O)[C@@H]31)N2C(=O)c1ccc(C)cc1	?	.	/	.	?	/
C=C1C(=O)OC2C1CCC(C)=C1C(=O)C3OC3(C)C12 (stereo unspecified)	?	.	/	.	89.1µM	/
Cc1ccc(-c2nc3n(n2)Cc2ccccc2-3)cc1	?	.	?	.	.	.
SMILES	Pol iota inh	FEN1 inhibitor	POLB inh	Pol kappa inh	POLH inh	TDP1 inh
CCN1CCN(c2nc3c(S(=O)(=O)c4ccc(C)cc4)nnn3c3ccsc23)CC1	.	.	.	.	.	.
CCCCOc1ccc(/C(O)=C2/C(=O)C(=O)N(CCCOC)C2c2ccncc2)cc1 (stereo unspecified)	.	.	.	.	.	.
Brc1ccc(-c2cn3ccccc3n2)s1	.	.	.	.	.	.
Cc1nn(-c2ccccn2)c2c1-c1nc(N)sc1CC2	3.2µM	?	/	.	/	/
CC(C)C(C(=O)O)N1C(=O)/C(=C/c2cccn2C)SC1=S (stereo unspecified)	.	.	.	.	.	.
C#CCNC(=O)C1=C[C@H](c2ccc(C#C)cc2)C[C@H](OCc2ccc(CO)cc2)O1	?	.	/	?	45µM	/
Cn1nc([N+](=O)[O-])c(C(C#N)c2ccccn2)c(Cl)c1=O (stereo unspecified)	?	.	.	.	.	.
Cn1c(/N=C/c2c(O)ccc3ccccc23)nc2ccccc21	7.94µM	?	50.1µM	.	89.1µM	.
O=C(O)c1ccc(NC(=S)NC(=O)c2ccc3ccccc3c2)cc1	.	.	.	.	.	31.6µM
COc1ccc(S(=O)(=O)NCc2cccs2)cc1	.	.	25.1µM	.	.	22.4µM
COc1cccc(N2C(=O)C(c3ccccc3)=C(c3nc4ccccc4s3)C2NC(C)=O)c1 (stereo unspecified)	.	.	89µM	.	.	.
O=c1c(O)c(-c2cc(O)c(O)c(O)c2)oc2cc(O)ccc12	/	/	/	0.24µM	/	/
Cc1ccc(NC(=O)Nc2cn(C)c(=O)c3ccccc23)c(Cl)c1	71µM	.	?	.	.	/
O=C(/C=C/c1cccs1)Nc1scc(-c2ccccc2)c1C(=O)O	2.5µM	?	?	.	79µM	32µM
CCCCC1(C2CCCC2)NC(=O)NC1=O (stereo unspecified)	.	.	/	.	.	/
CSc1ccc(C(c2c(C(=O)O)[nH]c3ccccc23)c2c(C(=O)O)[nH]c3ccccc23)cc1	?	.	.	?	79.4µM	/
O=C(CSc1nc2cc(Cl)ccc2s1)NC(=O)NCc1ccco1	.	.	45µM	?	35µM	.
COc1ccc2[nH]c3c(=O)n(CCCN4CCOCC4)cnc3c2c1	.	.	.	.	.	.
O=c1cc(-c2ccc(O)c(O)c2)oc2cc(O[C@@H]3O[C@H](CO)[C@@H](O)[C@H](O)[C@H]3O)cc(O)c12	6.3µM	?	/	2.5µM	8.9µM	.
CCCCOC(=O)c1ccc(NC(=O)c2cc(-c3cccs3)on2)cc1	.	.	.	.	.	.
CCO/C=C1\SC(=S)N(c2ccc(Cl)cc2)C1=O	25µM	.	?	.	.	.
CN(C(=O)c1cccc(NC(=O)Cc2ccc(NC(=O)C3CCCN(S(=O)(=O)c4cccc([N+](=O)[O-])c4)C3)cc2)c1)C1CCCC1 (stereo unspecified)	.	.	/	.	.	/
COc1ccc(Nc2nn3c(=O)c4cc5c(cc4nc3s2)OCO5)c(OC)c1	.	.	3.5µM	.	?	.
O=S(=O)(c1ccc(OC(F)(F)F)cc1)N1CCC(c2nnnn2-c2ccc(F)cc2)CC1	.	.	.	.	.	.
CC(C)c1ccc(OCC(=O)NCc2n[nH]c(=O)c3ccccc23)cc1	.	.	/	.	.	39.8µM
CCc1ccc(OCc2nnc(-c3ccccc3Br)o2)cc1	.	.	/	.	.	50.1µM
COc1cc(C(c2c(C)[nH][nH]c2=O)c2c(C)[nH][nH]c2=O)ccc1OC(C)C	.	.	.	.	.	.
NNc1nc2c(-c3ccc(F)cc3)nnn2c2ccccc12	.	28µM	?	.	.	.
